The supplement of paper PMC6555819

test system: VDR:RXRa (NR concentration 270 nM, RXRa partner concentration 90 nM); experiment: PBM binding z-score (relative to random genomic background probes); higher = stronger binding; sequences stand for … in GC…GCGATTGACAGCGTAGAATGAAGG
Procedure: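 Protein-binding microarray (Agilent 4x180K custom design, double-stranded 60-nt probes: 5' GC cap, 34-nt variable region, 24-nt constant primer region; full probe sequence given). Purified or IVT nuclear receptor:RXRα heterodimers (3:1 NR:RXRα, mostly 270:90 nM) or homodimers were incubated for 1 h in PBS with 2% milk and no ligand, then detected with Alexa488 antibodies. Fluorescence from o1-orientation probes (~5 replicates averaged) was converted to z-scores against 500 random hg19 background probes. Variable regions are seed direct-repeat (DR0–DR5) sites, all their single-nucleotide variants and half-site ablations.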

**Q.** CCACCAAGGTGAACAAGGTCGTTGATTACTATTC was tested. Which PBM binding z-score did it give?
**A.** 6.23

**Q.** GATACAGGGTAAGCTAGAGGCCAGAGTATGGAAA was tested. Which PBM binding z-score did it give?
**A.** -0.409

**Q.** For TCATATAGGTAATACAGGTGAAAGTTGGCATCTA, which PBM binding z-score is on record?
**A.** 1.46

**Q.** Which PBM binding z-score does the source give for TCTAGCAGGCCAGAGGTTCACTCAAGAGGTACGG here?
**A.** 0.704

**Q.** Which PBM binding z-score does the source give for TCATATAGGTATAGGTGAAAGTCGAACGATATGA here?
**A.** 0.632

**Q.** Which PBM binding z-score does the source give for ACAGACAAGTGAGTGAAGGTAACTCAGCTGGACG here?
**A.** -0.435

**Q.** With ATCGAAAGGTCGACGAGGTGAGTACACACCGTTT as the sequence, how does the PBM binding z-score read?
**A.** 5.59

**Q.** Which PBM binding z-score does the source give for GGAACGAGGGCAAGTGGATAGCAGAGTTTGATGG here?
**A.** 0.391

**Q.** With CATACAGGGTCAGCTAGGCCAGAGTTGGGACGGC as the sequence, how does the PBM binding z-score read?
**A.** 3.74

**Q.** Which PBM binding z-score does the source give for GCTTACGGGTCAAAGGTTGTAGCATGAATAGAAT here?
**A.** 4.66

**Q.** For CCGACTGGGGCAAAGGTTAGCATACTCAGTACGA, which PBM binding z-score is on record?
**A.** 0.691

**Q.** With CGAACTAGGTCATGCAGGACAGTGAATACATTGA as the sequence, how does the PBM binding z-score read?
**A.** 4.23

**Q.** CAAACTAGATCACCGGAAGGTCAAAGTCCGCATG was tested. Which PBM binding z-score did it give?
**A.** 3.03

**Q.** How did the PBM binding z-score turn out when TCATATAGGTAATACAGCTGAAAGTCGGCATCTA was run?
**A.** 0.891

**Q.** Which PBM binding z-score does the source give for CTACCAAGGTGAACAAGTTCGTTGATTACTATTC here?
**A.** 6.15

**Q.** ATCTCTAGGTAACACGTTCAGTGAAAGAGAGGAC was tested. Which PBM binding z-score did it give?
**A.** 0.339

**Q.** Which PBM binding z-score does the source give for AGAATGAGGTTACCAAAAATCAGGGAAACGCTTG here?
**A.** 1.03

**Q.** CCTCGGAGGACATAAGGTCAGAGCTGTCCGCTTT was tested. Which PBM binding z-score did it give?
**A.** 1.91

**Q.** For CCAGACAGTTGAGAAGGTAACTCAGCCTCGATTA, which PBM binding z-score is on record?
**A.** 0.251

**Q.** GCTAGCAGGCCAGTTGGGTCACTCAATGACGGGC was tested. Which PBM binding z-score did it give?
**A.** -0.00125

**Q.** How did the PBM binding z-score turn out when ATCGAAAGGTCGACGAGGTGCGTATACACCGTTT was run?
**A.** 4.18

**Q.** With CCAGACAGGTGAGTAGGTAACTCAGCCTCGATTA as the sequence, how does the PBM binding z-score read?
**A.** -0.168

**Q.** For CCTACTGGGCCCAAAAGGTCATTGATGCCGATAA, which PBM binding z-score is on record?
**A.** 4.63

**Q.** For GGAACGAGGGCATTCGAGTTGATAGAATGGCGAT, which PBM binding z-score is on record?
**A.** 3.62

**Q.** Which PBM binding z-score does the source give for CGAACTAGGGCATCCAGGACAGTGAATACATTGA here?
**A.** 0.492

**Q.** Which PBM binding z-score does the source give for GATACAGGGTCAGCTCGAGGCCAGAGTATGGAAA here?
**A.** 3.61

**Q.** Which PBM binding z-score does the source give for CCTTACGGGTCACTCCAGTTTATAGCATCGGAGT here?
**A.** 5.1

**Q.** For CAACCTAGGTCAAAGGTCAAAGTCGAGCCAACCA, which PBM binding z-score is on record?
**A.** 7.01

**Q.** ATATGTAGGATACATCCGGGTCATTCAGGCTATG was tested. Which PBM binding z-score did it give?
**A.** 3.21

**Q.** Which PBM binding z-score does the source give for TCTATTAGTTAATTAGGGCAACCGAAACAGCGGA here?
**A.** 0.823

**Q.** How did the PBM binding z-score turn out when TCTAGTTGGTCGAAGGTCACACACTCGAAATGCG was run?
**A.** 3.37

**Q.** For ATCTCTAGGGAAGACTCAGTTCAGTGAAGAACGC, which PBM binding z-score is on record?
**A.** 0.408

**Q.** For CGTCCACGGTCAGAGAGGTCAGTGAATGCCGAGT, which PBM binding z-score is on record?
**A.** 4.97

**Q.** Which PBM binding z-score does the source give for TCGAGTAGGTTCCCAATGGGGCATTCAGCTTTCT here?
**A.** -0.37

**Q.** Which PBM binding z-score does the source give for CCTACTGGGCCACGCAAGGTCATTGATTCAGTGA here?
**A.** 3.62

**Q.** How did the PBM binding z-score turn out when GCTTACGGGTAAAAGGTTATAGCATGAATAGAAT was run?
**A.** 1.57

**Q.** Which PBM binding z-score does the source give for ATACGTAGGTTAGCTGGGGTCATTCAGACTAGGC here?
**A.** 6.12

**Q.** Which PBM binding z-score does the source give for GCGACTGGGGCAAAGCAGGTTACCATAAGGTTGG here?
**A.** 0.149

**Q.** Which PBM binding z-score does the source give for AGAACGAGGGCCCGCTGAGTTGATAGCAGAGTAG here?
**A.** -1.03

**Q.** Which PBM binding z-score does the source give for ATCTCTAGGTAACCAAGTTCAGGGAATGCCGAAC here?
**A.** 3.85
